# Compound activity from PubChem BioAssay.
# Sampled rows, rich in hits. Any-hit rate of the full collection: about 4.6%.
# SKKanGAS inh: inhibitors of SKKanGAS S. pyogenes growth in kanamycin (SK-promoter or general growth effect). inhibition, % at 7.5 µM. BacTiter-Glo, 6 h. AID 1662. 300,000 tested, 1.3% active;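 active means mean replicate score, as percent of positive control median, at least 50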;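 further: strain carries kanamycin resistance gene driven by streptokinase promoter and grows in 40 µg/ml kanamycin; loss of luminescence reflects streptokinase promoter inhibition or plain growth inhibition; 0% = median of DMSO wells and 100% = positive control at its reference dose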
# tim23-1 inh: tim23-1 yeast growth inhibition | S. cerevisiae tim23-1 growth, BacTiter-Glo luminescence, 24 h | inhibition, % at 20 µM | 330,000 tested, 1.3% active | AID 463212;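 active means growth inhibition of the mutant yeast at or above 50%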;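 further: temperature-sensitive mutant grown at 25 °C; plate controls were DMSO-treated mutant yeast for no effect and medium wells lacking yeast for full effect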
# TIM10 inh: TIM10 yeast growth inhibition. S. cerevisiae TIM10 strain growth, BacTiter-Glo luminescence, 24 h. inhibition, % at 10 µM. 330,000 tested, 1.4% active. AID 463195;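 active means inhibition of 40% or more at the single tested concentration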;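 further: wild-type TIM10 isogenic control strain grown at permissive 25 °C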
# NLRP3 yeast inh: NALP3 inhibition in yeast; 330,000 tested, 0.39% active; inhibition, % at 10 µM; Yeast reconstituted NLRP3/ASC/caspase-1, beta-gal luminescence, 24 h; AID 2825;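 active means inhibition of 50% or more; inactive means inhibition below 50%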;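 further: plate controls were induced DMSO wells for no effect and uninduced yeast grown without galactose for full effect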
# PfHsp90 set2: growth inhibition of yeast expressing Plasmodium Hsp90; AID 504621; S. cerevisiae expressing PfHsp90, BacTiter-Glo ATP, 48 h; yeast lacking PDR1 and PDR3 efflux regulators; inhibition, % at 9.4 µM; 310,000 tested, 0.32% active;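 active means every replicate shows inhibition above about 80%, whatever the replicate mean, limit read from the data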;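 further: 0% = DMSO neutral controls and 100% = 20 µM radicicol positive controls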
# tim10-1 inh: growth inhibitors of tim10-1 mutant yeast; inhibition, % at 20 µM; S. cerevisiae tim10-1 ts strain growth, BacTiter-Glo, 24 h; 330,000 tested, 2.2% active; AID 463190;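 active means inhibition of at least 40%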;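 further: mutant grown at 25 °C; 0% = DMSO wells with yeast and 100% = wells holding no yeast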
# tim10-1 confirm: confirmation of tim10-1 mutant yeast growth inhibitors. shares compounds with tim10-1 inh. S. cerevisiae tim10-1 ts strain growth, BacTiter-Glo, 24 h. inhibition, % at 20 µM. 7,400 tested, 56% active. AID 463213;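 active means inhibition of yeast growth at or above a set limit in either of two repeat tests at 20 µM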;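 further: tim10-1 mutant grown at permissive 25 °C to find synthetic lethal compounds; 0% = DMSO yeast wells and 100% = medium wells without yeast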
# Numbers without * were called inactive; x = no result given.
SMILES,SKKanGAS inh,tim23-1 inh,TIM10 inh,NLRP3 yeast inh,PfHsp90 set2,tim10-1 inh,tim10-1 confirm
Cc1cc(O)c(C(C)C)cc1N=Nc1ccccc1C(=O)O,4,12,11,15,-3,22,x
Cc1ccc2cc(C#N)c(N3CCCN(C(=S)NCCCN(C)C)CC3)nc2c1,4,4,-2,23,2,4,x
COc1ccc(CCNc2cc(C)nc3c(-c4ccccc4)c(C)nn23)cc1OC,2,25,18,18,19,43*,20
CC(C)=C(NC(=O)c1ccccc1)C(=O)Nc1ccc(C(=O)O)cc1,-2,2,-13,5,-41,-5,x
O=C(O)COCC(=O)Nc1ccc(OCCc2ccccc2)cc1,-3,-3,-1,15,-9,0,x
COc1cccc(OC)c1C(=O)Nc1cccc(C(C)=O)c1,1,2,-6,9,5,16,x
O=C(Nc1cc(Cl)ccc1N1CCOCC1)c1cccnc1Cl,5,12,16,25,-7,-7,x
COc1ccc(C2CC2/C(=N/O)c2ccccc2)cc1 (stereo not drawn),-18,15,-11,19,-31,17,x
CCOC(=O)/C=C/C(=O)OCC(=O)Nc1ccc([N+](=O)[O-])cc1,-16,40,19,-20,-9,43*,59*
CCCCCCCCCCS(=O)(=O)N/N=C/c1ccccc1OC,43,20,1,6,3,14,x
CCc1c(C)[nH]c2ccc(OC)cc2c1=S,x,24,16,15,2,46*,36*
Brc1csc2ncccc12,-9,-7,10,17,4,-2,x
O=C(Nc1cccc(S(=O)(=O)Nc2ccc(Cl)cc2)c1)c1cc2c(s1)CCCC2,65*,25,23,1,-2,40*,16
CC(=O)Nc1ccc(NC2=C(Cl)C(=O)c3ccccc3C2=O)cc1,28,29,33,-3,x,26,x
O=C(Nc1cc(F)ccc1F)N1CCN(c2ccnc3cc(Cl)ccc23)CC1,-3,21,11,33,-8,22,x
N/C(=N\OC(=O)Cc1ccc(Cl)cc1)c1ccncc1,-1,9,-1,-3,-6,12,x
Cc1ccc(-c2cc(-c3ccccc3)c3c(N)c(S(C)(=O)=O)sc3n2)cc1,10,24,34,11,0,49*,43*
CCC(=O)c1ccc(OCC(=O)Nc2nc(-c3cccnc3)cs2)cc1,-13,-12,-24,12,-37,-12,x
Fc1ccccc1/C=C1\CCCC2=C1NC(=S)NC2c1ccccc1F (stereo not drawn),1,39,37,33,4,41*,15
Cc1ccc(Oc2nc3c(c(=O)n(C)c(=O)n3C)n2C)cc1C,24,17,-3,18,-20,8,x
CCCc1ccc(-c2c(C)sc(N)c2C#N)cc1,43,32,35,18,-29,68*,49*
Cc1cccc(NC(=S)NC(=O)c2cccs2)n1,-1,47,21,10,-7,45*,31
CCC(C)(C)C(=O)Nc1ncc(S(=O)(=O)c2ccc([N+](=O)[O-])cc2)s1,11,16,16,15,0,42*,27
Cc1ccc(CS(=O)(=O)c2ccc(C(=O)N3CCN(c4ccccn4)CC3)cc2[N+](=O)[O-])cc1,6,33,15,22,x,47*,24
Cc1cc(NC(=O)c2c(F)cccc2Cl)n(-c2nc3ccccc3[nH]2)n1,118*,37,1,6,-31,40*,30
SMILES,SKKanGAS inh,tim23-1 inh,TIM10 inh,NLRP3 yeast inh,PfHsp90 set2,tim10-1 inh,tim10-1 confirm
O=C(c1ccc(-c2cccc(C(F)(F)F)c2)o1)N1CCCC(C(F)(F)F)C1 (stereo not drawn),-5,22,22,0,17,27,x
COc1cc(NC(=O)CCc2nnc3ccc(N4CCC5(CC4)OCCO5)nn23)cc(OC)c1,-6,-1,4,-1,4,3,x
C=CCOC(=O)C(C#N)c1nc2ccccc2nc1N1CCCC1 (stereo not drawn),8,38,18,35,26,41*,28
COc1cc2ccccc2cc1C(=O)N(CCN(C)C)c1nc2c(OC)ccc(OC)c2s1,19,21,25,11,0,46*,15
O=C(c1cn(-c2ccccc2)nc1-c1ccc(Cl)s1)N1CCOCC1,-3,25,21,9,-124,44*,25
CC(=O)/C(=N\Nc1ccccc1Cl)Sc1nnc(-c2ccccc2)n1-c1ccccc1,0,11,22,20,16,13,x
Cc1cc(C)n(-c2cc(C(C)(C)C)nc3c(-c4ccc(Cl)cc4)cnn23)n1,12,41,34,10,2,40,30
COc1ccccc1OCCNC(=O)Nc1ccc(Br)cc1,-1,27,-7,15,-26,40*,31*
O=C(CSCc1ccccc1)N/N=C/c1ccccc1OCc1ccccc1,-1,20,19,8,0,23,x
CC(C)Oc1ccc(CNC(=S)N/N=C/c2ccc([N+](=O)[O-])cc2)cc1,-2,-3,-2,28,-6,43*,22
COc1ccc(S(=O)(=O)N2CCN(C(=O)c3ccc([N+](=O)[O-])o3)CC2)cc1,6,35,28,27,-3,51*,45*
COc1cc(-c2nc3cc(C)ccn3c2NC2CCCCC2)ccc1-c1ccc(C(C)=O)cc1,23,35,30,18,-1,40*,24
CC(C)Oc1cccc(C2NC(=O)c3ccccc3O2)c1 (stereo not drawn),-2,34,13,17,-37,26,x
CCOc1ccc2c(c1)C(c1cccs1)=NNC(c1cccnc1)=N2,-7,27,19,9,-45,-4,x
CC(=O)Nc1ccc(NC(=O)C(C)OC(=O)C2CCN(S(=O)(=O)c3ccc4c(c3)OCCO4)CC2)cc1 (stereo not drawn),8,-21,13,18,-5,2,x
CC(=O)C1=C(c2ccccc2)OC(N)=C(C#N)C1c1ccccc1C (stereo not drawn),-3,22,15,-4,4,45*,20
NC(=O)c1ccc2c(=O)n3c(-c4cccs4)csc3nc2c1,1,8,10,10,-5,14,x
O=C(CS(=O)(=O)c1ccccc1)Nc1nc(-c2ccccc2)cs1,6,45,27,-2,-19,47*,40*
CCN(CC)c1ccc(C(=O)OCc2c(C)noc2C)cc1,-16,12,10,5,2,8,x
O=C(O)COc1c(-c2ccco2)oc2ccccc2c1=O,-2,0,14,-8,20,-3,x
